Test results: ChEMBL document CHEMBL1157539, “Thousands of chemical starting points for antimalarial lead identification” (Nature, 2010)

Each compound was assayed on Plasmodium falciparum (assay: GSK_TCMDC: Inhibition of Plasmodium falciparum 3D7 in whole red blood cells, using parasite LDH activity as an index of growth. Test compounds present at 2uM).
Format: functional

Structure (SMILES) | Inhibition [%]
COc1cc2nc(N3CCC(CNC(=O)c4ccc(C(C)=O)cc4)CC3)nc(N)c2cc1OC.O=C(O)C(F)(F)F | 96
Cc1ccc2c(=NN=Cc3cccc(Cl)c3)cc(C)[nH]c2c1 | 96
CC(C)CCN1CCC(Oc2ccc(NC(=O)c3cccs3)cc2Cl)C1.O=C(O)C(F)(F)F (centres undefined) | 94
Br.CC1(C)NC(N)=NC(=N)N1OCCCOc1cccc2ccccc12 | 95
CN(CCS(C)(=O)=O)Cc1ccc(-c2ccc3ncnc(Nc4ccc(OCc5cccc(F)c5)c(Cl)c4)c3c2)o1.Cc1ccc(S(=O)(=O)O)cc1 | 100

The compounds below were run on Plasmodium falciparum (assay: GSK_TCMDC: Inhibition of Plasmodium falciparum Dd2 in whole red blood cells, using parasite LDH activity as an index of growth. Test compounds present at 2uM).
Format: functional

Structure (SMILES) | Inhibition [%]
CC(C)(O)CC(C)(C)c1cc(Cl)ccc1O | 1
O=C(Nc1cccc(C(F)(F)F)c1)NC1CCN(c2ccnc3ccccc23)C1.O=C(O)C(F)(F)F (centres undefined) | 69
O=[N+]([O-])c1ccccc1C=NN=c1cc[nH]c2ccccc12 | 98
COc1ccc2nccc(NC(=O)C3(O)CCC(NCc4ccc5c(c4)NCCS5)CC3)c2n1.Cl (centres undefined) | 64
Cc1cc(NCCc2ccccc2)nc(N/C(=N/CC(=O)OC(C)(C)C)Nc2ccc(C(F)(F)F)cc2)n1.I | 97
Cc1noc(=O)c2ccc(NC(=O)C(O)(CSc3ccccc3)CC(C)C)cc12 (centres undefined) | 89
CC(C)CNCc1cccc(-c2ccc(CN(CCCN3CCN(C)CC3)C(=O)CCC3CCCC3)cc2)c1.O=C(O)C(F)(F)F | 89
Cc1cc(Cc2ccc(S(=O)(=O)c3cc4c(cc3O)CCN(C)CC4)cc2)ccc1Cl.Cl | 12
CC1(CCc2ccccc2)N=C(N)N=C(N)C1c1ccc(Cl)c(Cl)c1.Cl (centres undefined) | 39
